We go through 26 molecules from PubChem BioAssay AID602163 (The Scripps Research Institute Molecular Screening Center, 2012).

The structures appear in SMILES notation. In all, about 360,000 compounds went through this assay and about 1,100 (0.31%) were called active. The entries come from a sample that favours actives as a whole. Unmarked numbers belong to inactive results. Cut-off read from the data, not from the text of the source: active = activation above about 7.5%; inactive = the rest.

In this test the test system is Methionine sulfoxide reductase A (Bos taurus). Description: activation of methionine sulfoxide reductase A – biochemical, absorbance, bovine, HTS, primary screen (AID 602163).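 Note: 0% = vehicle and 100% = reference activator.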 Particulars: purified bovine MsrA, absorbance read-out; at 10.6 µM; stronger effect = higher value.
On to `NC(=O)COc1ccc(/C=N/NC(=O)C2CCCN2S(=O)(=O)c2ccc(Cl)cc2)cc1` (stereo unspecified), for which the activation was 8.7% (active).

For the molecule `COc1ccc(Cl)cc1NS(=O)(=O)c1cccc(C(=O)NCC2CCCO2)c1` (stereo unspecified), the activation was 8.29% (active).

As for `COc1ccc(C(=O)NCC2CCCO2)cc1S(=O)(=O)NCc1ccc(Cl)cc1` (stereo unspecified), the activation was -6%.

Take `COc1ccc(C(=O)OCC(=O)c2ccc(C)c(S(=O)(=O)N3CCOCC3)c2)cc1OC`: the activation is -4.43%.

As for `COc1ccccc1-n1cn[nH]c1=S`, the activation is 9.25% (active).

Consider `COc1ccc([C@H]2N[C@]3(CCCN(CC4CCCCC4)C3=O)[C@H]3C(=O)N(C)C(=O)[C@@H]23)cc1`, for which the activation is -4.49%.

As to `CN(C)S(=O)(=O)c1ccc(NC(=O)COC(=O)c2n[nH]c3ccccc23)cc1`, the activation is 14.2% (active).

On to `CCN(CC)CCCC(C)n1c2nc(=O)[nH]c(=O)c-2nc2cc(Cl)ccc21` (stereo unspecified), for which the activation was 11.7% (active).

With `CN1C(=O)c2ccccc2C(C(=O)NCCCN2CCCC2)C1c1c[nH]c2ccccc12` (stereo unspecified), the activation was -1.12%.

Consider `NC(=O)NCCCC(=O)O`, for which the activation is 5.76%.

As for `FC(F)(F)c1ccc(-n2cn[nH]c2=S)cc1`, the activation is 4.3%.

Regarding `CC1=NN(C(=O)Cc2ccc(C)cc2)C(O)(c2cccnc2)C1` (stereo unspecified), the activation was 0.86%.

Take `Cc1ccc(SCC(=O)c2cc(C)c(OC(=S)N(C)C)c(C)c2)cc1`: the activation was 1.83%.

Consider `CC(=O)C1=C(O)C(=O)N(c2ccc(Br)cc2)C1c1ccc([N+](=O)[O-])cc1` (stereo unspecified), for which the activation was -4.41%.

For `CC1=NNC(=O)C1CCC(=O)N/N=C\c1cccc(Cl)c1` (stereo unspecified), the activation was -5.62%.

Turning to `COCC(=O)Nc1c(I)c(C(=O)NCC(O)CO)c(I)c(C(=O)N(C)CC(O)CO)c1I` (stereo unspecified), the activation is -1.2%.

`COC(C/C=C/C(=O)[C@@H](C)OCc1ccccc1)OC`: the activation was 5.11%.

With `O=C(Nc1ccc2c(c1)C(=O)OC2)Nc1cccc2ccccc12`, the activation is -5.72%.

With `Cc1cc(OCc2cc(C(=O)NCc3cc(C(C)C)no3)no2)cc(C)c1Cl`, the activation is -8.01%.

Take `COC(=O)c1ccccc1NC(=O)C1(S(=O)(=O)c2ccc(Cl)cc2)CC1`: the activation was -4.86%.

In the case of `O=C(c1ccco1)N1CCN(CCOc2ccccc2)CC1`, the activation is -3.77%.

Take `CC1Oc2ccccc2N(Cc2cccnc2)C1=O` (stereo unspecified): the activation was -2.41%.

For `COc1ccc(NC(=O)CN(C)C(=O)/C=C/c2cn(Cc3ccccc3)nc2-c2cccnc2)cc1`, the activation was -3.42%.

In the case of `Cc1nc(NNC(=O)c2ccccc2)cc(-c2ccccc2)n1`, the activation was 1.76%.

Consider `COc1cc(OC)cc(-c2c(C#Cc3ccsc3)c3cc(-c4ccc(SC)cc4)ccc3n2C)c1`, for which the activation is -0.65%.

Consider `CCCNCc1cc(OCC)c(OCC(=O)Nc2ccccc2)cc1Br`, for which the activation was -1.95%.
